Assay outcomes deposited in PubChem by National Center for Advancing Translational Sciences (NCATS).
GRP78 ERSR act: inducers of ER stress response in human glioma cells. U87-MG GRP78 promoter luciferase reporter, 16 h. Potency, µM, inactives show at the top dose activation, actives largely listed as activators. 420,000 compounds, 0.02% hits; further: series mostly up to about 76 µM; % of control where 0% means no effect; nearly all actives have a fitted effect of over 35% in size
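ERSR induction read as luciferase luminescence (Bright-Glo, 10 min at room temperature) in stably transfected human U87-MG glioma cells exposed to compounds for 16 h, using GRP78 as sensor.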
Sfp inh: Sfp phosphopantetheinyl transferase inhibition; Biochemical Sfp PPTase activity, qHTS; Potency, µM, without a hit: largest response in the series, negative = inhibition, usual class: inhibitors; 310,000 compounds, 3.5% hits;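 further: the enzyme is Sfp with the accession as filed and its product quenches rhodamine fluorescence; 0% = enzyme reaction without inhibitor and -100% = no enzyme wells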
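Compounds were incubated with enzyme (final 15 nM) for 15 min at room temperature before substrate addition started the reaction. Fluorescence at 525 nm excitation, 598 nm emission was recorded immediately and after 30 minutes.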
ALOX12 inh: inhibitors of human 12S-lipoxygenase ALOX12; purified 12hLO, xylenol orange hydroperoxide absorbance; 580,000 compounds, 1.1% hits; AID 1671190; Potency, µM (highest dose often 108 µM), for inactives: top-dose activity change, negative = inhibition, actives largely listed as inhibitors; P18054; further: on the % scale 0 is the no-effect control and ±100 the full control effect
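Purified human 12hLO at 150 nM in 25 mM Hepes, 0.01% Triton X-100, pH 7.0, preincubated 15 min at room temperature with compound. Reaction started with 40 uM arachidonic acid, 30 min at room temperature. Hydroperoxide measured by Fe-xylenol orange, 573/405 nm absorbance ratio.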
VDR inh: inhibitors of human vitamin D receptor; P11473; VDR-SRC2-3 peptide fluorescence polarization, 2 h; Potency, µM, for the others: max response, negative = inhibition, actives largely listed as inhibitors; 400,000 compounds, 0.93% hits; AID 504847; further: on the % scale 0 is the no-effect control and ±100 the full control effect
Target sequence (P11473 whole entry, looked up): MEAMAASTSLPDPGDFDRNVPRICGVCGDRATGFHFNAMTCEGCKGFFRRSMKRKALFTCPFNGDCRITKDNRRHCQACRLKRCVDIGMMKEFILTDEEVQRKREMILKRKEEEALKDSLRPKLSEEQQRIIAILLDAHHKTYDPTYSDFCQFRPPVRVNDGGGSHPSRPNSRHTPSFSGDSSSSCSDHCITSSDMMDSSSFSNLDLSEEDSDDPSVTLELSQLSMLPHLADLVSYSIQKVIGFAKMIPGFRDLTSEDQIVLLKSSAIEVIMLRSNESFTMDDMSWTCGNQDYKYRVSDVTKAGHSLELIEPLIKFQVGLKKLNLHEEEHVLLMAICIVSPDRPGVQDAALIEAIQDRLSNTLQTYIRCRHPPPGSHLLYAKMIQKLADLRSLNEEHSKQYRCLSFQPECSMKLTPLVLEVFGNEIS
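VDR–SRC2-3 interaction, FP format. Cmpds 23 nl via pintool, brief spin, 2 h ambient incubation.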
G9a inh: blocks human histone lysine methyltransferase G9a. Potency, µM (titrated, usually from 102 µM), for the others: at the highest dose activity, negative = inhibition, actives largely listed as inhibitors. Q96KQ7. G9a H3K9 monomethylation, AlphaScreen, 2 h. 350,000 compounds, 8.8% hits; further: on the % scale 0 is the no-effect control and ±100 the full control effect; nearly all actives have a fitted effect of over 75% in size
Target sequence (Q96KQ7 913-1193 limits assumed): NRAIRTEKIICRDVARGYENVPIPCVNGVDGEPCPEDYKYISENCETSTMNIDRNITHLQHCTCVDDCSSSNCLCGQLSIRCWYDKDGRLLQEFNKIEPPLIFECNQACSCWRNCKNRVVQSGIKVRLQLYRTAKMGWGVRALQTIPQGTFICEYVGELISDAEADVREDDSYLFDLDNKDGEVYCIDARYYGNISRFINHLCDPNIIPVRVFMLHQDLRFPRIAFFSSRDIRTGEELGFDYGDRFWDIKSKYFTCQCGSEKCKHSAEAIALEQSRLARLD
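Readings reflect AlphaScreen signal from monomethyl-H3K9 antibody detection. HMT at 20 nM; substrate b-H3K9 500 nM; cofactor SAM 20 uM; 2 h RT reaction; compounds tested as titrations in qHTS with 15 min preincubation.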
VDR inh confirm: inhibits human vitamin D receptor, primary hit validation | shares compounds with VDR inh | VDR-coactivator inhibition assay, qHTS confirmation | Potency, µM, actives largely listed as inhibitors | 840 compounds, 89% hits
VDR FP fluor: VDR (human) coactivator binding inhibition, fluorescein polarization; shares compounds with VDR inh; VDR-coactivator binding, fluorescein fluorescence polarization; Potency, µM (highest dose often 57.1 µM), without a hit: at the top dose activity change, negative = inhibition, usual class: inhibitors; 840 compounds, 48% hits; AID 602200
VDR bla: confirmation of human vitamin D receptor inhibitors in reporter cells. shares compounds with VDR inh. VDR beta-lactamase reporter cells, FRET ratio; cells co-treated with VDR agonist LG190178. Potency, µM (titrated, usually from 46.1 µM), for inactives: at the top dose activity change, negative = inhibition, usual class: inhibitors. 840 compounds, 23% hits; further: on the % scale 0 is the no-effect control and ±100 the full control effect
VDR viability: cell toxicity, VDR inhibitor hit counter-screen | shares compounds with VDR inh | cytotoxicity counter-screen, cell viability, qHTS | Potency, µM (highest dose often 48.3 µM), inactives show at the highest dose activity change, negative = cytotoxicity, actives largely listed as cytotoxic | 840 compounds, 18% hits;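 further: plate controls were DMSO for no effect and high-concentration cycloheximide for full effect; nearly all actives have a fitted effect of over 75% in size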
* marks the source's active call; other numbers are inactive results; ? = inconclusive; / = not tested or not shown; [ ] = remark or other dose. Only a selection was taken, and hits are over-represented in it overall. The call rests on the fitted dose curve; in most records, active means well fitted curve in the direction sought with a large enough effect; inconclusive means small, poorly fitted or top-dose-only effect, or another doubt; inactive means no such curve, though single readings can be large; an effect the other way counts as inactive or inconclusive. Potency means the concentration at half of the fitted maximal effect.

SMILES	GRP78 ERSR act	Sfp inh	ALOX12 inh	VDR inh	G9a inh	VDR inh confirm	VDR FP fluor	VDR bla	VDR viability
Cc1ccc(/C=C/C(=O)N2CCCC(C)C2)cc1 (stereo not drawn)	-9%	-4%	19%	-5%	?	/	/	/	/
COc1ccc(-c2nnc(SCc3csc(Nc4ccc(C)cc4)n3)o2)cc1	/	/	-12%	/	/	/	/	/	/
Cc1ccc(NS(=O)(=O)c2ccc(NC(=O)N3CCCCC3)cc2)cc1	-5%	10%	-1%	-3%	/	/	/	/	/
CC(C)(C)C(=O)Nc1ccc2c(c1)C(=O)C(=O)c1ccccc1-2	/	/	/	8.9µM*	/	1.3*	1µM*	4.1µM*	6µM*
O=C(COc1ccc(Cl)cc1)Nc1sc2c(c1C(=O)Nc1cccc(Cl)c1)CCCC2	1%	/	?	?	1.8µM*	7.9*	7.9µM*	-7%	-4%
Cc1ccc(C(=O)NCC(C)C)cc1N	/	/	9%	/	/	/	/	/	/
CCOc1cc(/C=C2\C(=N)N3N=C(C)SC3=NC2=O)ccc1OCCOc1cccc(OC)c1	0%	-2%	11%	4%	11%	/	/	/	/
COC(CNC(=O)c1ccc2c3c(onc13)-c1ccccc1C2=O)OC	-12%	18µM*	0%	40µM*	28µM*	3.8*	?	?	?
COc1ccc(/C=C2\C(=O)ON=C2c2ccccc2)cc1OC	-13%	22µM*	7.1µM*	35µM*	?	19*	?	-15%	-2%
COc1ccc(Cl)cc1NC(=O)c1c(NCc2sccc2C)sc2c1CCCC2	0%	/	?	18µM*	2.8µM*	3.5*	3.2µM*	2%	12%
COc1cccc(N2C(=O)C(c3ccccc3)=C(c3nc4ccccc4s3)C2NC(C)=O)c1 (stereo not drawn)	-4%	9%	-27%	-6%	8%[12.7 µM]	/	/	/	/
COc1cc(CN(CC2CCCO2)C(=O)COc2ccc(Cl)cc2Cl)cc(OC)c1OC (stereo not drawn)	/	/	38%	/	/	/	/	/	/
O=C(CSc1ccc([N+](=O)[O-])cc1)Nc1cccc(S(=O)(=O)Nc2ccccc2F)c1	-2%	45µM*	40µM*	79µM*	?	19*	22µM*	21%	-9%
COc1ccc(NC(=O)CCS(=O)(=O)c2nc(-c3cccs3)cc(C(F)(F)F)n2)cc1OC	-11%	/	?	45µM*	-46%[59 µM]	?	25µM*	4%	9%
Cc1ccc(-c2cnc(SCC(=O)Nc3cccc(F)c3)o2)cc1C	/	/	-44%	/	/	/	/	/	/
COC(=O)[C@H](C)NC(=O)c1cc2c(cn1)[nH]c1ccccc12	-5%	8.9µM*	?	22µM*	1.4µM*	3.4*	?	17%	-11%
COC(=O)c1cc(=O)n(Cc2ccco2)c(=Nc2ccc(F)c(Cl)c2)s1	-12%	?	22%	?	35µM*	14*	13µM*	?	3%
CC1=CC(=O)C(C(C)C)=CC1=NC(=O)c1ccc(C)cc1	-3%	10µM*	?	25µM*	8.9µM*	3.8*	?	?	?
O=c1[nH]c(=O)c2nnc(N/N=C/c3ccccc3F)nc2[nH]1	-2%	-18%	11%	25%	-5%	/	/	/	/
Cc1cc(C)c2c(-n3cccc3)nn(CC(=O)Nc3cc(Cl)ccc3C)c2n1	/	/	-55%	/	/	/	/	/	/
O=S(=O)(/N=C(/Sc1ccccc1)c1ccccc1)c1ccccc1	-5%	-26%	-14%	79µM*	-21%	8.4*	?	15%	-8%
O=C(Nc1cccc2ncccc12)C1CCCN(S(=O)(=O)c2ccc(Br)cc2)C1 (stereo not drawn)	/	/	1%	/	/	/	/	/	/
O=C1C(Cl)=C(N2CCOCC2)C(=O)N1c1cccc(C(F)(F)F)c1	-1%	-1%	-7%	35µM*	79µM*	30*	28µM*	7%	-4%
Cc1ccc(NC(=O)C2CCN(C(=O)c3sc4nc[nH]c(=O)c4c3C)CC2)cc1C	/	/	7%	/	/	/	/	/	/
O=C1C(=O)c2ccc(-c3ccccc3)cc2-c2ccccc21	1%	1%	14%	3.5µM*	?	0.67*	?	3.3µM*	2.5µM*
SMILES	GRP78 ERSR act	Sfp inh	ALOX12 inh	VDR inh	G9a inh	VDR inh confirm	VDR FP fluor	VDR bla	VDR viability
Cc1ccccc1C(=O)NCCC(=O)NCc1coc(-c2cccs2)n1	/	/	-8%	/	/	/	/	/	/
NC(=O)c1ccc(CN(C2CC2)S(=O)(=O)c2cccc3nsnc23)cc1	/	/	-2%	/	/	/	/	/	/
Oc1ccc(N=C/C=C/c2cccc(Br)c2)cc1-c1nc2ccccc2s1	8%	?	/	?	7.9µM*	8.9*	22µM*	18µM*	?
Cc1cccc(C(=O)N2CCC(c3noc(COc4cccnc4)n3)CC2)c1	/	/	14%	/	/	/	/	/	/
Nc1ncnc2c1ncn2[C@@H]1O[C@H](CNCc2ccc(-c3cc(C(F)(F)F)ccc3Cl)o2)[C@@H](O)[C@H]1O	-4%	/	-2%	28µM*	/	?	?	11%	14%
CC(=O)Oc1ccc(C(=O)[C@H]2[C@H]3C(=O)N(c4cccc5ccccc45)C(=O)[C@H]3[C@@H]3C=CC=NN32)cc1	-3%	?	-16%	-13%	?	/	/	/	/
O=S(=O)(/N=C(/Sc1ccccc1)c1ccccc1)c1ccc(Cl)cc1	-3%	/	/	50µM*	/	7.1*	16µM*	-2%	?
Cc1cc2nc3ccc(N(C)C)cc3nc2cc1N	-10%	/	?	79µM*	/	19*	92%	18%	?
O=C(NC1(O)C(=O)c2ccccc2C1=O)c1c(Cl)cccc1Cl	-1%	13%	?	?	56µM*	4*	4µM*	7%	-4%
O=C(/C=C/c1ccc(Br)cc1)c1ccco1	-9%	5%	-5%	45µM*	0%[59 µM]	24*	?	13%	13%
COC(=O)c1ccc(COC(=O)c2cc(F)c(F)cc2Cl)cc1	/	/	7%	/	/	/	/	/	/
CC(C)Cn1c(-c2csc3ccccc23)n[nH]c1=S	-1%	-18%	?	-24%	?	/	/	/	/
O=C(Nc1nc2ccccc2[nH]1)c1cccc([N+](=O)[O-])c1	3%	30%	15%	-7%	8%	/	/	/	/
COc1ccc(-c2noc(COC(=O)C3=CN(Cc4ccccc4)S(=O)(=O)N=C3C)n2)cc1	/	/	4%	/	/	/	/	/	/
COc1ccc(S(=O)(=O)N2CCN(C(=S)NCCc3ccccc3)CC2)cc1	-2%	6%	?	-1%	-6%[12.7 µM]	/	/	/	/
O=[N+]([O-])/C=C/c1cn(Cc2ccccc2)c2ccccc12	-17%	?	0%	14µM*	?	12*	?	?	?
CCN1CCN(C(c2ccc(C(F)(F)F)cc2)c2ccc3cccnc3c2O)CC1 (stereo not drawn)	-10%	-23%	8.9µM*	25µM*	2.5µM*	?	10µM*	8%	-5%
